Values joined by “and” are separate entries in the source; they are usually repeats but may differ in a detail not shown here. Identical values can stand only once. For part of these data: Results with a measured potency or affinity are listed apart. Active and inactive are the calls of the source. Unless noted, no stated cut-off is given here; in the data, active means parasite load remaining mostly below about 12% (no sharp cut-off); inactive means mostly above about 10%. Numbered stars: 1 amine (or outer) side, 2 acyl side, 3 side chain; on linkers, the order of the positions; unused ones are H or OH. Bridge positions count the residues as written; N and C are the ends. Square brackets hold non-standard residues; d marks the D form. Peptide text beside a SMILES is read from it. I, II: the chains in the order shown. Actinocin(9to1) = Cc1c2oc3c(C)ccc(C(=O)[*:1])c3nc-2c(C(=O)[*:2])c(N)c1=O; NMeV = CN[CH](C(=O)O)C(C)C; Sar = CNCC(=O)O
Tests used:
[1] = liver-stage malaria parasite growth inhibition, primary screen, cell-based, HepG2, luciferase luminescence, HepG2 viability (AID 624349);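 further: 100% = mean of DMSO negative control wells on the same plate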; conditions: P. berghei liver stage in HepG2, luciferase luminescence, concentration not given here; parasite load remaining: stronger effect = lower value; viability: measured here: HepG2 viability without parasites
[2] = differential killing of epithelial or mesenchymal cells, primary screen, imaging, PC-3E GFP, TEM4-18 mCherry, co-culture (AID 1345086;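 active means compounds killing one labelled cell type while sparing the other, by normalised counts and ratio limits, not self-fluorescent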;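 on all read-outs here: cells exposed to compound for 72 h before imaging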;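 on red/green cell ratio (normalised): normalised mesenchymal count divided by normalised epithelial count so high means epithelial killing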); conditions: imaging cell counts, at 1 µM; for red/green cell ratio (normalised): actives lie on both sides, counts scaled to control wells, 1 = unselective
[3] = sensitizers of A549 cells to miR-34 induction, primary screen, imaging, A549 dox-inducible miR-34, nuclei and caspase counts (AID 1347080;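 active means compounds whose cell count with miR-34 switched on is under 0.7 times the count with it off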); conditions: A549 miR-34 inducible, Hoechst nuclei count, 48 h
[4] = phospholipid biosynthesis inhibitors in animal cells, primary screen, cell-based, LOPAC library, screen 4 (AID 1347384; call rule not given here); conditions: phospholipid biosynthesis inhibition screen, at 10 µM
[5] = molecular target: Mitogen-activated protein kinase 7 (Homo sapiens) (UniProt Q13164); assay: ERK5 transactivation activators in reporter cells, primary screen, cell-based, HTS (AID 1508626;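 active means luciferase signal above three times the same-plate solvent-only control wells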;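 further: luciferase driven by Gal4-ERK5 fusion binding five Gal4 sites before minimal TATA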); conditions: HeLa Gal4-ERK5 transactivation, 18 h, at 5 µM, stronger effect = higher value
Sequence of Mitogen-activated protein kinase 7 (Homo sapiens) (Q13164 whole entry, looked up, the tested form may be a part): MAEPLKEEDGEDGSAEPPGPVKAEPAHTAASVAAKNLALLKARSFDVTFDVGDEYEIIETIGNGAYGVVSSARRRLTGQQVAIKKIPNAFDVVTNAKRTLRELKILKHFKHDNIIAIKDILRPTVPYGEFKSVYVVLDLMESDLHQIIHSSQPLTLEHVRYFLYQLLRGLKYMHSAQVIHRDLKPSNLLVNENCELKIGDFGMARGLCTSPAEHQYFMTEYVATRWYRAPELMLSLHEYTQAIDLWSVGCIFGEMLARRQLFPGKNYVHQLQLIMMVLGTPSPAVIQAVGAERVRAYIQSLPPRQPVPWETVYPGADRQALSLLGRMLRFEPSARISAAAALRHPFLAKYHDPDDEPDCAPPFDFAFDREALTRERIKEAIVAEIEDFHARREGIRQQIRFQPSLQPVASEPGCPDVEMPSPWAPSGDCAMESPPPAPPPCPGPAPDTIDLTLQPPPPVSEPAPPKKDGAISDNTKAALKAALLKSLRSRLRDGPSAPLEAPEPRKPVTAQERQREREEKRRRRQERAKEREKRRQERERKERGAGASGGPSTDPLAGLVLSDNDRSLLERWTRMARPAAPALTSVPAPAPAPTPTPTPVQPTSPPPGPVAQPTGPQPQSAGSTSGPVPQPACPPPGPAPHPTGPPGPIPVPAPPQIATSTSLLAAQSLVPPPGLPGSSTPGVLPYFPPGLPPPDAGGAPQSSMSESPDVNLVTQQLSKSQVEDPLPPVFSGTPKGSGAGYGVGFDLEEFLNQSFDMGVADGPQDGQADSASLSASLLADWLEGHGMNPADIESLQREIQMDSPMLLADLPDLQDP

[6] = polyglutamine-triggered caspase-3 activation inhibitors, cell-based (AID 1583); conditions: polyglutamine-induced caspase-3 activation, cell assay; stronger effect = higher value;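 tested at 10 µM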
[7] = suppressors of polyQ aggregation in yeast, 75Q-TubU reporter (AID 1593); conditions: Yeast 75Q polyglutamine aggregation reporter
[8] = rescue of polyQ-huntingtin neuronal dysfunction in worms, whole organism, C. elegans mechanosensory neurons, N-terminal huntingtin (AID 1599); conditions: touch response, stronger effect = higher value
[9] = inhibitors of mitochondrial cytochrome c release, biochemical, purified mitochondria (AID 1603); conditions: stronger effect = lower value;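 further: mouse liver mitochondria challenged with calcium chloride; signal normalized to the plate average as 100%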
[10] = inhibitors of polyQ protein aggregation (AID 1604); conditions: polyglutamine-induced protein aggregation inhibition assay; stronger effect = higher value; tested at 2.5 µM
[11] = enhancers of glutamate uptake in motor neurons, MN-1 cell line (AID 1612); conditions: MN-1 motor neuron cells, stronger effect = higher value;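 further: tested at 1 µM final; 0% = mean of DMSO vehicle wells on each plate; positive means more glutamate uptake than control and negative means less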
[12] = reducers of polyQ inclusions in PC12 cells, cell-based, NGF-treated PC12, GFPQ80 (AID 1614); conditions: PC12 NGF-treated GFP-polyQ80 inclusion reduction;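 further: lower means fewer inclusions and 0 means no inclusions at all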
[13] = suppressors of polyglutamine aggregation in yeast, 75Q-TubH (AID 1616); conditions: S. cerevisiae 75Q-TubH polyglutamine aggregation suppression; stronger effect = higher value
[14] = survival rescue of mitochondrial mutant cells in low glucose, primary screen, MELAS cybrids, Rieske KO mouse fibroblasts, CellTiter-Glo (AID 1508586;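 active means mean z-score across replicates of 1.96 or higher in either the MELAS or the Rieske mutant cell line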;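 further: z relative to plate mean and SD of compound and empty wells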)
[15] = modifiers of HSF1 nuclear foci, imaging, Selleck Cancer Library (AID 1347162; in the data active means plate-normalised HSF1 focus index below about 0.46); conditions: human cells, at 10 µM; SSMD: measured here: HSF1 foci SSMD mean; cell count: measured here: cell number; plate-normalised HSF1 focus index: stronger effect = lower value
[16] = measured here: epithelial PC-3E GFP cell survival
[17] = measured here: mesenchymal TEM4-18 mCherry cell survival
[18] = stronger effect = lower value, cell number ratio, induced over uninduced
[19] = measured here: relative caspase fold change +Dox/-Dox
[20] = measured here: total cells with miR-34 induction, stronger effect = lower value
[21] = measured here: total cells without miR-34 induction

CCC(=O)OCC(=O)[C@@]1(OC(=O)CC)[C@@H](C)CC2C3CCC4=CC(=O)C=C[C@]4(C)C3(F)[C@@H](O)C[C@@]21C (some centres undefined)
parasite load remaining [1]: 25.9% (inactive)
viability [1]: 83.8%
red/green cell ratio (normalised) [2]: 1.32 (inactive)
normalised cell number [2, 16]: 1.03
normalised cell number [2, 17]: 1.37
fold change [3, 18]: 0.918 (inactive)
fold change [3, 19]: 2.62
cell count [3, 20]: 7780
cell count [3, 21]: 8480

OC[C@H]1OC([S-])[C@H](O)[C@@H](O)[C@@H]1O.[Au+] (some centres undefined)
parasite load remaining [1]: 51.4% (inactive)
viability [1]: 97.6%
red/green cell ratio (normalised) [2]: 0.82 (inactive)
normalised cell number [2, 16]: 1.15
normalised cell number [2, 17]: 0.95
fold change [3, 18]: 0.865 (inactive)
fold change [3, 19]: 2.52
cell count [3, 20]: 9290
cell count [3, 21]: 10700

Cc1c2oc3c(C)ccc(C(=O)OC(C)C4NC(=O)C(C(C)C)N(C)C(=O)CN(C)C(=O)C5CCCN5C(=O)C(C(C)C)NC4=O)c3nc-2c(C(=O)OC(C)C2NC(=O)C(C(C)C)N(C)C(=O)CN(C)C(=O)C3CCCN3C(=O)C(C(C)C)NC2=O)c(N)c1=O (centres undefined) (I: cyclo([Sar][NMeV]TVP) / II: cyclo([Sar][NMeV]TVP); linker I:3-II:3 via Actinocin(9to1); configuration not given here)
parasite load remaining [1]: -0.105% (inactive)
viability [1]: 76.4%
red/green cell ratio (normalised) [2]: 1.97 (active)
normalised cell number [2, 16]: 0.25
normalised cell number [2, 17]: 0.49
fold change [3, 18]: 0.996 (inactive)
fold change [3, 19]: 1.67
cell count [3, 20]: 2910
cell count [3, 21]: 2920

CC(C)(C)NC(=O)[C@H]1CCC2C3CCC4NC(=O)C=C[C@]4(C)C3CC[C@@]21C (some centres undefined)
parasite load remaining [1]: 30.5% (inactive)
viability [1]: 97.9%
red/green cell ratio (normalised) [2]: 1.12 (inactive)
normalised cell number [2, 16]: 0.62
normalised cell number [2, 17]: 0.69
fold change [3, 18]: 0.895 (inactive)
fold change [3, 19]: 2.7
cell count [3, 20]: 11000
cell count [3, 21]: 12300

CC(C)=CCC/C(C)=C/COc1ccc2ccc(=O)oc2c1
red/green cell ratio (normalised) [2]: 1.07 (inactive)
normalised cell number [2, 16]: 0.93
normalised cell number [2, 17]: 0.99
outcome [4]: inactive
luciferase signal [5]: 76 AU (inactive)

Cc1nc(N)cc(C[n+]2csc(CCO)c2C)n1
parasite load remaining [1]: 58.2% (inactive)
viability [1]: 97.3%
red/green cell ratio (normalised) [2]: 0.91 (inactive)
normalised cell number [2, 16]: 0.96
normalised cell number [2, 17]: 0.87
fold change [3, 18]: 0.946 (inactive)
fold change [3, 19]: 4.78
cell count [3, 20]: 12800
cell count [3, 21]: 13500

CN[C@@H]1[C@@H](O[C@H]2O[C@H](CO)[C@@H](N)[C@H](O)[C@H]2O)O[C@H]2C[C@@H](N)[C@H](O[C@H]3[C@H](O)[C@@H](O)[C@H](N)C[C@@H]3N)O[C@@H]2[C@@H]1O
parasite load remaining [1]: 70.7% (inactive) and 61.8% (inactive)
viability [1]: 108% and 98.4%
red/green cell ratio (normalised) [2]: 1.38 (inactive)
normalised cell number [2, 16]: 0.99
normalised cell number [2, 17]: 1.36
fold change [3, 18]: 0.903 (inactive)
fold change [3, 19]: 5.22
cell count [3, 20]: 12300
cell count [3, 21]: 13600

C=C(NC(=O)C(=C)NC(=O)c1csc(C2=NC3c4csc(n4)C4NC(=O)c5csc(n5)C(C(C)(O)C(C)O)NC(=O)C5CSC(=N5)C(=CC)NC(=O)C(C(C)O)NC(=O)c5csc(n5)C3(CC2)NC(=O)C(C)NC(=O)C(=C)NC(=O)C(C)NC(=O)C(C(C)CC)NC2C=Cc3c(C(C)O)cc(nc3C2O)C(=O)OC4C)n1)C(N)=O (centres undefined)
parasite load remaining [1]: 64.9% (inactive) and 23.2% (inactive)
viability [1]: 75.8% and 108%
red/green cell ratio (normalised) [2]: 0.94 (inactive)
normalised cell number [2, 16]: 0.8
normalised cell number [2, 17]: 0.75
fold change [3, 18]: 0.829 (inactive)
fold change [3, 19]: 1.94
cell count [3, 20]: 9190
cell count [3, 21]: 11100

CC1OC1P(=O)(O)O (centres undefined)
inhibition [6]: -3.29%
score [7]: 1.42
rescue above control [8]: 16.3
cytochrome c release ratio [9]: 6.79
inhibition of aggregation [10]: 83.9%
glutamate uptake change [11]: -1.38%
inclusion score [12]: 2
aggregation suppression score [13]: 1.43
parasite load remaining [1]: 59.9% (inactive) and 33.6% (inactive)
viability [1]: 74.5% and 90.1%
red/green cell ratio (normalised) [2]: 1.09 (inactive)
normalised cell number [2, 16]: 1.06
normalised cell number [2, 17]: 1.16
outcome [4]: inactive

C[C@H](N[C@@H](CCc1ccccc1)C(=O)O)C(=O)N1CCC[C@H]1C(=O)O
red/green cell ratio (normalised) [2]: 0.88 (inactive)
normalised cell number [2, 16]: 1.17
normalised cell number [2, 17]: 1.03
z-score ([14]; MELAS cybrid survival, CellTiter-Glo 48 h, stronger effect = higher value): 0.249 (inactive)
z-score ([14]; Rieske KO mouse fibroblast survival, CellTiter-Glo 72 h): -0.206

O=C(O)c1cc(O)c2c(c1)[C@@H]([C@H]1c3cc(C(=O)O)cc(O)c3C(=O)c3c(O[C@H]4O[C@H](CO)[C@@H](O)[C@H](O)[C@H]4O)cccc31)c1cccc(O[C@H]3O[C@H](CO)[C@@H](O)[C@H](O)[C@H]3O)c1C2=O
parasite load remaining [1]: 132% (inactive) and 77.3% (inactive)
viability [1]: 80.8% and 104%
red/green cell ratio (normalised) [2]: 0.69 (inactive)
normalised cell number [2, 16]: 1.22
normalised cell number [2, 17]: 0.84
fold change [3, 18]: 0.789 (inactive)
fold change [3, 19]: 9.83
cell count [3, 20]: 10200
cell count [3, 21]: 12900

C/C=C\C1=C(C(=O)O)N2C(=O)C(NC(=O)C(N)c3ccc(O)cc3)C2SC1 (centres undefined)
parasite load remaining [1]: 117% (inactive) and 53.4% (inactive)
viability [1]: 69.3% and 102%
red/green cell ratio (normalised) [2]: 1.07 (inactive)
normalised cell number [2, 16]: 0.97
normalised cell number [2, 17]: 1.04
fold change [3, 18]: 0.891 (inactive)
fold change [3, 19]: 4.02
cell count [3, 20]: 11600
cell count [3, 21]: 13100

O=C1O[C@H](C(O)CO)C(O)=C1O (some centres undefined)
parasite load remaining [1]: 82.7% (inactive) and 21.4% (inactive)
viability [1]: 69.6% and 79.3%
red/green cell ratio (normalised) [2]: 1.21 (inactive)
normalised cell number [2, 16]: 1.04
normalised cell number [2, 17]: 1.26
fold change [3, 18]: 0.918 (inactive)
fold change [3, 19]: 4.48
cell count [3, 20]: 12000
cell count [3, 21]: 13100

CC(=O)O[C@@]12CO[C@@H]1C[C@H](O)[C@@]1(C)C(=O)[C@H](O)C3=C(C)[C@@H](OC(=O)[C@H](O)[C@@H](NC(=O)OC(C)(C)C)c4ccccc4)C[C@@](O)([C@@H](OC(=O)c4ccccc4)C12)C3(C)C (some centres undefined)
red/green cell ratio (normalised) [2]: 1.12 (inactive)
normalised cell number [2, 16]: 0.16
normalised cell number [2, 17]: 0.18
SSMD [15]: 1.92
cell count [15]: 6830
plate-normalised HSF1 focus index [15]: 1.1 (inactive)

CC(C)c1c(C(=O)c2ccccc2)c(-c2ccccc2)c(-c2ccc(F)cc2)n1CC[C@@H](O)C[C@@H](O)CC(=O)O
parasite load remaining [1]: 174% (inactive) and 44.6% (inactive)
viability [1]: 88% and 103%
red/green cell ratio (normalised) [2]: 0.86 (inactive)
normalised cell number [2, 16]: 1.3
normalised cell number [2, 17]: 1.12
fold change [3, 18]: 0.867 (inactive)
fold change [3, 19]: 3.4
cell count [3, 20]: 9140
cell count [3, 21]: 10500

— PubChem BioAssay
